The supplement of paper PMC10849652
Targets with a hit are over-represented here; the source holds about 7,900 in all. About 0.6% of all pairs of compound and target were hits.

What follows are compounds tested against ZW10 (UniProt O43264) (assay: log2 fold change, soluble protein after heating vs DMSO (PISA); higher = thermal stabilisation; K562 cells, 10 uM, 30 min; active = over 0.2 and 3.5 SD of the protein, either way, in both replicates (recomputed)).
Method in brief: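 Soluble protein was defined as the supernatant after 21,000xg for 90 min. It came from K562 cells at 2×10^6 cells/mL given 10 μM compound for 30 min, heated in aliquots for 3 min across 48°C-58°C, pooled, and extracted in PBS with 0.5% NP-40 at 4°C, and was quantified by TMTpro 16plex LC-MS/MS with equalised channel sums. Thermal stability against control samples, from duplicates, is reported as log2 fold change.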

ZW10, sequence (O43264 whole entry, looked up): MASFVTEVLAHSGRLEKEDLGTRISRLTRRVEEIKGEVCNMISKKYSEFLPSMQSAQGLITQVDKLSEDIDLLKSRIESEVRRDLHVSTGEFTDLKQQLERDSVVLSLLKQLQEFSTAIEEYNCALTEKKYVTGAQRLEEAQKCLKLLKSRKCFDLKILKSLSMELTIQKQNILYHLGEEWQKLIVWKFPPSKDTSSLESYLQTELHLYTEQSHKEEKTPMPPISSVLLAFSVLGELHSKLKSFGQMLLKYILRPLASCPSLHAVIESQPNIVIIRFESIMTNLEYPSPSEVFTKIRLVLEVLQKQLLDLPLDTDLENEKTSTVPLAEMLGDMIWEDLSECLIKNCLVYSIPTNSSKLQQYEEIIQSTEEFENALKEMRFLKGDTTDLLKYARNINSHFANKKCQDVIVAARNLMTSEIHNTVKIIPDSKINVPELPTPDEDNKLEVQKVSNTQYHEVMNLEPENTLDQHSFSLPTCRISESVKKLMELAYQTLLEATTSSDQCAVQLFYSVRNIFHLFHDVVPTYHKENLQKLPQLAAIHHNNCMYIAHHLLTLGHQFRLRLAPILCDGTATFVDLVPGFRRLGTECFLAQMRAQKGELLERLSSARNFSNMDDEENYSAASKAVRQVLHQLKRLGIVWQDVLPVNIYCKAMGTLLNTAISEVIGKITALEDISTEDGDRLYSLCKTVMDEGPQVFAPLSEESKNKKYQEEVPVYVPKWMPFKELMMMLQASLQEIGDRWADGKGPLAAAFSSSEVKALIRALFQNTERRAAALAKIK

log2 fold change, inactive:
CS(=O)(=O)CCNCc1ccc(-c2ccc3ncnc(Nc4ccc(OCc5cccc(F)c5)c(Cl)c4)c3c2)o1 [lapatinib] -0.01
O=C1NC(=O)/C(=C\c2ccc3nccnc3c2)S1 -0.009
NCC(=O)Nc1ccc(-n2nc(C(F)(F)F)cc2-c2ccc3c(ccc4ccccc43)c2)cc1 -0.007
CC(C)C[C@@H](C=O)NC(=O)[C@H](CC(C)C)NC(=O)[C@H](CC(C)C)NC(=O)OCc1ccccc1 0.007
CCCS(=O)(=O)Nc1ccc(F)c(C(=O)c2c[nH]c3ncc(Cl)cc23)c1F 0.053
CN1CCc2c(c3ccccc3n2Cc2ccc(C(=O)NO)cc2)C1 [Tubastatin A] 0.031
NC1(Cc2ccc(Cl)cc2)CCN(c2ncnc3[nH]ccc23)CC1 -0.062
CON(C)C(=O)N1N=C(c2cc(F)ccc2F)S[C@@]1(CCCN)c1ccccc1 [filanesib] 0.052
CS(=O)(=O)c1ccc(-c2cnc(N)c(C(=O)Nc3ccccc3)n2)cc1 0.027
Nc1ccccc1NC(=O)c1ccc(CNC(=O)OCc2cccnc2)cc1 [entinostat] 0.063
CC[C@H](C)n1cc(C)c2c(C(=O)NCc3c(C)cc(C)[nH]c3=O)cc(-c3ccc(N4CCNCC4)nc3)cc21 0.077
Cc1ccc(-n2nc(C(C)(C)C)cc2NC(=O)Nc2ccc(OCCN3CCOCC3)c3ccccc23)cc1 [doramapimod] 0.048
